Bioassay records from PubChem.
TDP-43 yeast inh = rescues yeast growth from TDP-43 toxicity; 1.8% of 410,000 active; Potency, µM (titrated, usually from 46.1 µM), for inactives: at the highest dose growth rescue (activation), actives largely listed as activators; TDP-43 expressing yeast growth rescue, BacTiter-Glo, 24 h; also: potency is read from the fitted curve at half-maximal effect; % of control where 0% means no effect; nearly all actives have a fitted effect of over 50% in size
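Growth rescue of TDP-43-toxic yeast measured as ATP luminescence (BacTiter-Glo). Cells grown to mid-log in raffinose, induced in galactose at OD600=0.02, exposed to compound 24 hr at 30 deg C.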
aSyn yeast inh = rescues yeast growth from alpha-synuclein toxicity | Potency, µM (doses to about 46.1 µM), for the others: at the top dose growth rescue (activation), hits mostly activators | Yeast expressing alpha-synuclein, growth rescue, BacTiter-Glo, 24 h | 0.14% of 370,000 active; also: potency is read from the fitted curve at half-maximal effect; % of control where 0% means no effect; nearly all actives have a fitted effect of over 65% in size
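Screening used galactose-induced yeast with toxic alpha-synuclein levels, exposed to compound for 24 hr at 30 deg C. Cell growth, read with BacTiter-Glo luminescence, gave the measured signal.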
FUS yeast rescue = FUS proteinopathy suppression in yeast; S. cerevisiae FUS-expressing, growth rescue, OD600, 24 h; Potency, µM (doses to about 76.6 µM), actives largely listed as activators; 0.24% of 390,000 active;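 also: potency is read from the fitted curve at half-maximal effect; plate controls were DMSO vehicle for no effect and reference control for full effect; nearly all actives have a fitted effect of over 55% in size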
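Yeast FUS proteinopathy model; galactose-induced FUS (2%), starting OD 0.005. Cpds in dilution series, 24hr, 30C, 99% humidity. Abs 600 nm growth. Pos ctrl CP55940 (top 92uM final); neg ctrl DMSO.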
pAkt inh = Akt phosphorylation inhibition; Neuro2A IGF-stimulated pAkt S473 HTRF, 20 min; active compounds read low; activity change, % for hits at 50 µM; 0.32% of 360,000 active; in the data active = activity change below about -80%; inconclusive = mostly about -51% to -80%; also: % is scaled to controls: 0 for no effect and ±100 for the full control effect
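Single-point screen (50 µM final compound) in Neuro2A cells stimulated 20 min with 6 nM IGF at 37 deg C. After lysis, Ser473-phosphorylated Akt read by HTRF (ex 330 nm, em 615/665 nm) as the 665/615 ratio.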
Abeta yeast res = compounds reversing amyloid beta toxicity in yeast. yeast expressing A-beta42, growth rescue, OD600, 48 h; response scale: 0% DMSO, 100% iron-clioquinol control. 0.063% of 410,000 active. Potency, µM (series often up to 46.1 µM), usual class: activators. AID 1347071; also: potency is read from the fitted curve at half-maximal effect; nearly all actives have a fitted effect of over 55% in size
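Yeast growth medium received pinned compounds, then yeast cells expressing toxic A-beta were added; plates incubated at 30 C for 48 hr. Growth read as absorbance at 600 nm, normalized to DMSO and equimolar FeCl3 plus clioquinol controls.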
Numbers without * were called inactive; i = inactive; u = inconclusive; x = no result shown; [ ] = remark or other dose. In the library only some 2.3% were active in any assay of this set; here they are far more common. Unless noted, calls follow the shape of the dose curve; as a rule, active = well fitted curve in the direction sought with a large enough effect; inconclusive = small, poorly fitted or top-dose-only effect, or another doubt; inactive = no such curve, though single readings can be large; an effect the other way counts as inactive or inconclusive.

SMILES	TDP-43 yeast inh	aSyn yeast inh	FUS yeast rescue	pAkt inh	Abeta yeast res
Cc1cccc(Cn2c(COc3ccccc3)nc3ccccc32)c1	17.8µM*	u	i	x	i
COc1cccc(/C=C2\CCC(C3CCCC3)C2=O)c1OC (centres undefined)	u	-9.7%	7.94µM*	i	i
O=S(=O)(NCc1c(Cl)cccc1Oc1ccccc1)c1ccc(F)cc1	17.8µM*	5.5%	i	i	i
CS/C(N)=N/C(=S)Nc1cccc(Cl)c1	u	4.2%	i	i	12.6µM*
COc1ccc(-c2cncnc2-c2ccc(OC)cc2O)cc1	16.0%	-1.5%	i	i	i
COc1ccc2c(c1)OC[C@H]1[C@H]2N2C(=O)c3cc(OC)ccc3NC(=O)[C@@]2(C)[C@H]1c1ccccc1	5.01µM*	19.7%	i	i	i
CC(=O)Nc1nc2ccc(Br)cc2s1	12.6µM*	-18.3%	i	i	i
Cc1ccc(C)c(N2CCN(C(c3ccccc3)c3nnc(-c4ccccc4F)o3)CC2)c1 (centres undefined)	7.5%	x	i	x	i
COc1ccc(CN2C(=O)NC3(CCCc4ccccc43)C2=O)cc1F (centres undefined)	11.2µM*	2.4%	i	i	i
Cc1nc(C/C(=N\N)c2ccc(O)cc2O)cs1	-20.7%	-2.1%	i	i	i
COc1cccc(OCc2nc3ccccc3n2Cc2ccccc2C)c1	22.4µM*	x	i	x	u
CCN(Cc1ccccc1)C(=O)C(CC(C)C)NS(=O)(=O)c1ccc2c(c1)CCN2C(C)=O (centres undefined)	0.0%	x	i	x	i
CC1(Cc2ccccc2OC(F)(F)F)C(=O)Nc2c(Cl)ccc(Cl)c21 (centres undefined)	9.2%	u	i	i	i
O=C(CCCC(=O)OCC(Cl)=C(Cl)Cl)Nc1ccc(F)cc1	15.8µM*	10.4%	i	i	i
COc1cc(OC)c(NC(=O)c2cc(C(C)=O)n3ccccc23)cc1Cl	20.8%	x	i	x	i
Cc1cccc(C)c1NC(=O)CCCn1c(=O)c2cccn2c2ccccc21	9.7%	x	i	x	i
CCc1ccc(NC(=O)c2noc(C(C)C)c2[N+](=O)[O-])cc1	11.2µM*	2.0%	i	i	i
CC[n+]1c(/C=C/C=C/N(C(C)=O)c2ccccc2)sc2ccccc21	-22.1%	-5.1%	17.8µM*	i	i
O=C(NC1CCCCC1)c1ccc2c(c1)N(Cc1cccc(F)c1)C(=O)c1ccccc1S2	12.9%	x	i	x	i
COc1cccc(OCCNc2cc(N3CCOCC3)ccc2[N+](=O)[O-])c1	17.8µM*	4.2%	i	i	i
O=C(Cn1c(=O)n(Cc2nc(-c3ccccc3)no2)c(=O)c2ccccc21)Nc1cccc(C(F)(F)F)c1	15.2%	x	i	x	i
COc1ccccc1CC(=O)Nc1nc(-c2ccc(F)c(F)c2)cs1	17.8µM*	-7.4%	i	i	i
COc1ccc(Nc2ccc3cc(S(=O)(=O)N4CCCC4)ccc3n2)cc1OC	5.6%	x	u	x	i
CCOc1ccc(NC2SC(=O)N(Cc3ccccc3)C2=O)cc1 (centres undefined)	12.6µM*	x	i	x	u
S=c1[nH]nc(-c2ccccc2)n1/N=C/C=C/c1ccco1	19.2%	2.0%	x	i	i
COc1cc(C(=O)Nc2ccc(-c3nnc(-c4ccco4)o3)cc2)cc(OC)c1OC	5.2%	-2.1%	i	-101.9%*	i
Cc1cccc(OCc2nnc(N)s2)c1C	4.6%	2.5%	i	-120.4%*	i[9.22 µM]
O=C(Nc1ccc(N2CCCC2)cc1)c1ccccc1F	-12.8%	17.5%	i	-85.3%*	i
CCOc1ccc2c(c1)-c1c(ssc1=S)C(C)(C)N2C(=O)CSC1=NCCS1	18.4%	-0.6%	i	i	i
